# BAZ2B inh: BAZ2B (human) inhibition. Q9UIF8. AlphaScreen BAZ2B-H3K14Ac peptide displacement. Potency, µM (doses to about 114 µM), usual class: inhibitors. 360,000 tested, 4.4% active; further: nearly all actives have a fitted effect of over 60% in size
# Target sequence (Q9UIF8 whole entry, looked up): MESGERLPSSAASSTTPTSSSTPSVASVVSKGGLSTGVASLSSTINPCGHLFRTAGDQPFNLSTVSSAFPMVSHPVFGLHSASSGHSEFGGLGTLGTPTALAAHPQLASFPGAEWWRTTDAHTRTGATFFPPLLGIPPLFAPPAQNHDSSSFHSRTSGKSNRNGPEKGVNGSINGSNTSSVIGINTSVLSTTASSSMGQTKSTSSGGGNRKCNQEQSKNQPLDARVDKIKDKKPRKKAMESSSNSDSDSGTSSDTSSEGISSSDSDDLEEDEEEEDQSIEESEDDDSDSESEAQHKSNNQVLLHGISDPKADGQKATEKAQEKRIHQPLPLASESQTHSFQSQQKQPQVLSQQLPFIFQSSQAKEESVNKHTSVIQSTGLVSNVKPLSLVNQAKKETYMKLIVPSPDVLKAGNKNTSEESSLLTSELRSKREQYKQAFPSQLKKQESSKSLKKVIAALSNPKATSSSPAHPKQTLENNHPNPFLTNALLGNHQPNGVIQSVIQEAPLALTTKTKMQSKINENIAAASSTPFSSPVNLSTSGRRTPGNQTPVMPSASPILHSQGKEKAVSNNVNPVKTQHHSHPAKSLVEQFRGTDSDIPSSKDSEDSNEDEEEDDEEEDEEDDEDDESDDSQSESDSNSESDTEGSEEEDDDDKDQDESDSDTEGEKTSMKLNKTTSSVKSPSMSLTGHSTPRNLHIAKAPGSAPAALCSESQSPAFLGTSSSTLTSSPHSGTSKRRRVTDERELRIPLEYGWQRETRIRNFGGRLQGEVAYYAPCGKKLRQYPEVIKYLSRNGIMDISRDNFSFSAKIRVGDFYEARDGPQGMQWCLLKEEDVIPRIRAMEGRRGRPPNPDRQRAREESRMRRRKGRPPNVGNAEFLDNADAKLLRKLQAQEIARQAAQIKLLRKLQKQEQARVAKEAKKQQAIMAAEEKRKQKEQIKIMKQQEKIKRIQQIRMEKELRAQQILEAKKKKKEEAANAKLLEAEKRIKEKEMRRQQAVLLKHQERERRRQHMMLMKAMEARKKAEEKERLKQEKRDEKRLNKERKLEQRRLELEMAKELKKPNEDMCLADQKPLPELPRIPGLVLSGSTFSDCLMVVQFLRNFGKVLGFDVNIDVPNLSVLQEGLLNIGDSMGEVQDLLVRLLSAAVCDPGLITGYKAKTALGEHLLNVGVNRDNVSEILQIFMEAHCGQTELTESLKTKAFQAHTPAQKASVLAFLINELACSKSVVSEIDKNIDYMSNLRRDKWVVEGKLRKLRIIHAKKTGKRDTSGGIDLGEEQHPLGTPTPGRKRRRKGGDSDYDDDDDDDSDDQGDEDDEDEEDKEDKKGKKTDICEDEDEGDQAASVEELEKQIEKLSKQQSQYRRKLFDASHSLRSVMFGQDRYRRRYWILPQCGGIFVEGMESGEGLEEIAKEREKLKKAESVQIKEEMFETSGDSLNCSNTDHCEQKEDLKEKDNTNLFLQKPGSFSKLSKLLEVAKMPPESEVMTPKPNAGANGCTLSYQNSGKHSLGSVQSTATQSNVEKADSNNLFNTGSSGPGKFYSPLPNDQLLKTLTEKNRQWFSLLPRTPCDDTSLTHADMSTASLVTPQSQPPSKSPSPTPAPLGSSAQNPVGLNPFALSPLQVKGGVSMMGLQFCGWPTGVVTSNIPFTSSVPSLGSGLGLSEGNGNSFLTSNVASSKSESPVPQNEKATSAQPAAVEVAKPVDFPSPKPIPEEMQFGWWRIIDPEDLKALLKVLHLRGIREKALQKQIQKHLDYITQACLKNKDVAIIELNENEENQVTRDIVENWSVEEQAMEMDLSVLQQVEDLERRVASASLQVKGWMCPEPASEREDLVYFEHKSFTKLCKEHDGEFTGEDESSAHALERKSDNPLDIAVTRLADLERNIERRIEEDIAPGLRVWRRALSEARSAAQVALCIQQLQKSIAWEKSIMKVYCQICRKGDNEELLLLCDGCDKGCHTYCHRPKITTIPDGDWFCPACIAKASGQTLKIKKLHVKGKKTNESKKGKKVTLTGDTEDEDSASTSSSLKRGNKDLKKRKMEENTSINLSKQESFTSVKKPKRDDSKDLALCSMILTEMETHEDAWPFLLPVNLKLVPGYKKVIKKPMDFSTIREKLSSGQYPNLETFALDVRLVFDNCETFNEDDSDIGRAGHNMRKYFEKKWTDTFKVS
#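 AlphaScreen displacement: compounds (up to 110uM) incubated 30 min at room temperature with a preformed 50 nM BAZ2B/50 nM biotinylated H3K14Ac peptide complex in PBS pH 7.4 with Tween-20. Donor and acceptor beads at 10 ug/mL final added, 20 min light-protected before reading.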
# PLK1 PBD inh: PLK1 (human) polo-box domain binding inhibition | P53350 | 360,000 tested, 2.8% active | Plk1 PBD binding of FITC phosphopeptide, fluorescence polarization | AID 720504 | Potency, µM, hits mostly inhibitors; further: series mostly up to about 57 µM; nearly all actives have a fitted effect of over 65% in size
# KAT2A inh: GCN5L2 (KAT2A) acetyltransferase inhibition | Q92830 | GCN5L2 HAT assay, ThioGlo1 CoA-SH fluorescence | Potency, µM (titrated, usually from 58.9 µM), usual class: inhibitors | 390,000 tested, 0.21% active | AID 504327
#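 Enzyme at 20nM final was mixed with library compounds for 15 min at room temperature. Peptide H3(1-25) at 75uM, acetyl-CoA at 70uM and ThioGlo1 at 50uM were then added. Plates were read immediately and after 20 min (Ex340nm/Em540nm).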
# HP1b binding inh: blocks HP1-beta chromodomain binding to methylated histone tails | P83916 | AlphaScreen HP1-beta / biotin-H3K9me3 peptide binding | Potency, µM (top dose mostly 114 µM), actives largely listed as inhibitors | 390,000 tested, 0.56% active; further: nearly all actives have a fitted effect of over 70% in size
#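 Compound inhibition of the preformed complex between 50 nM HP1-beta and 50 nM biotinylated H3K9me3 peptide was read by AlphaScreen. Buffer was PBS pH 7.4 with 0.01% Tween-20. Incubations ran 30 min at room temperature, with 10 ug/mL donor/acceptor beads.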
# PI5P4K alpha inh: PI5P4K alpha (human) kinase inhibition. P48426. PI5P4Kalpha enzyme, ADP-Glo luminescence, 60 min; hits give low values. max response, %. 330,000 tested, 1.2% active; active means max response of -50% or lower; inconclusive means between -30% and -50%; inactive means -30% or higher; further: value at the top dose of about 77 µM
#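 Compounds were pin-transferred onto PI5P4Kalpha and substrate in HEPES pH 7.4 buffer with EGTA, CHAPS and 5% DMSO. ATP (5 microM final) started the reaction, which ran 60 minutes at room temperature before ADP-Glo detection.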
# JMJD2A Tudor: inhibitors of human JMJD2A Tudor domain | O75164 | 390,000 tested, 4.4% active | AlphaScreen JMJD2A-Tudor / H3K4me3 peptide binding | Potency, µM (titrated, usually from 114 µM), usual class: inhibitors; further: nearly all actives have a fitted effect of over 50% in size
# Numbers stand for hits; n = inactive; u = inconclusive; x = no result given; [ ] = remark or other dose. Only some compounds are listed: those with a hit (about 7% of all), similar ones and a draw of the others. Unless noted, the call rests on the fitted dose curve; in most records, active means well fitted curve in the direction sought with a large enough effect; inconclusive means small, poorly fitted or top-dose-only effect, or another doubt; inactive means no such curve, though single readings can be large; an effect the other way counts as inactive or inconclusive.
SMILES,BAZ2B inh,PLK1 PBD inh,KAT2A inh,HP1b binding inh,PI5P4K alpha inh,JMJD2A Tudor
CN(C)/C=C/C(=O)c1ccc2noc(-c3ccccc3)c2c1,u,n,n,n,-70,u
COc1ccc(N2C(=O)CC(Sc3nnc(-c4ccccc4F)n3C)C2=O)cc1 (stereo not drawn),n,24µM,n,n,n,n
CCC(=O)Nc1c(-c2ccccc2Cl)c(=O)c2ccccc2n1CC,n,n,n,n,n,n
O=C(Nc1ccc(F)c(Cl)c1)C1CCCN(c2ncnc3onc(-c4ccc(F)cc4)c23)C1 (stereo not drawn),n,x,n,n,x,n
Cc1ccc(CSCc2ccc(C(=O)O)o2)cc1,n,n,n,n,n,n
Cn1nc(C(F)(F)F)c(C#N)c1N1CCN(c2ccccc2)CC1,u,n,n,n,n,n
Cn1c(=O)c(NC2CCCCC2)c2c3c(cccc31)C(=O)c1ccccc1-2,n,u,n,n,n,n
Nc1nc(C23CC4CC(CC(Cl)(C4)C2)C3)cs1,71µM,n,n,n,n,n
C=CCOn1c(=O)c(-c2ccc(OC)c(OC)c2)[n+]([O-])c2ccccc21,n,u,n,n,n,89µM
COc1cccc(CN2CCSCC2)c1OC,79.4µM,n,n,u,n,20µM
O=C1NN=C(CSc2n[nH]c(=S)s2)CS1,79µM,u,u,n,-55,18µM
C#CCOc1ccc(/C=C2/C(=O)ON=C2C)cc1Cl,n,2.1µM,n,n,n,13µM
COc1ccc(/C=C(\C#N)c2nc3ccccc3[nH]2)cc1O,n,u,n,n,n,u
CC(=O)N1CCc2c(sc(NC(=O)CN3C(=O)c4ccccc4C3=O)c2C(N)=O)C1,u,n,n,n,-76.7,n
O=C(C[C@H]1C=C[C@H](NC(=O)c2ccccn2)[C@@H](CO)O1)NCc1cc(F)cc(F)c1,x,n,x,x,n,x
O=C(NNS(=O)(=O)c1ccccc1[N+](=O)[O-])c1cccc(Cl)c1,n,u,n,n,n,28µM
c1ccc(C2NCCc3ccccc32)cc1 (stereo not drawn),n,27µM,n,n,n,u
Cc1[nH]ncc1N=Cc1ccc([N+](=O)[O-])cc1,n,21µM,n,n,n,n
Cc1c(C(=O)Nc2nc(-c3ccc(F)cc3)ns2)oc2ccc(Cl)cc12,n,x,n,n,x,n
O=C(NC1CC1)C1CCN(S(=O)(=O)c2cc(Cl)ccc2Cl)CC1,56µM,n,n,n,n,n
COc1ccccc1N1CCN(C(=O)C(=O)c2cn(CC(=O)N3CCOCC3)c3ccccc23)CC1,n,n,n,n,n,n
O=C(/C(=N/N=C/c1ccc(O)c(O)c1)c1ccccc1)c1ccccc1,40µM,n,n,u,n,25µM
CN(C)CCCNc1ncnc2oc(-c3ccccc3)c(-c3ccccc3)c12,n,n,n,n,n,n
Cc1c(C(=O)N2CCCC2)oc2c1-c1nn(CC(=O)NCc3cccc(Br)c3)cc1CC2,n,x,n,n,x,n
COc1ccc2c(c1)NC(c1cccnc1)=NC(c1ccc(F)cc1)=N2,n,x,n,n,x,n
SMILES,BAZ2B inh,PLK1 PBD inh,KAT2A inh,HP1b binding inh,PI5P4K alpha inh,JMJD2A Tudor
CCCCN(CCCNC(=O)c1c(C)cc(=O)oc1C)c1ccccc1,44.7µM,n,n,u,x,50.1µM
CN(C)c1cc[n+](CC(=O)Nc2ccccc2C(F)(F)F)cc1,n,n,n,n,n,n
CCCN1/C(=C(\C#N)C2=NS(=O)(=O)c3ccccc32)N(C)c2ccccc21,x,n,x,n,n,n
Cc1ccc(C)c(NC(=S)Nc2ncccc2C)c1,u,n,n,u,n,32µM
Oc1ccc(-c2n[nH]c(=S)n2Cc2ccco2)cc1,n,n,n[0.501 µM],n,x,3.55µM
O=C1c2ccccc2C(=O)C1c1nccc2ccccc12,n,n,n,n,n,n
COc1ccc(C(C)=O)cc1COc1ccc(F)cc1,n,n,n,n,n,n
COc1cc(C(C[N+](=O)[O-])c2c(C)cc3ccccn23)ccc1O (stereo not drawn),28.2µM,n,n,u,n,u
COc1ccc(/C=C2\C(=O)OCc3cc(OC)c(OC)cc32)cc1OC,n,n,n,n,n,u
O=C(CN(c1cccc(Br)c1)S(=O)(=O)c1ccccc1)N/N=C/c1cc([N+](=O)[O-])ccc1O,x,u,x,n,n,50µM
Cc1noc(C)c1NC(=O)N(C)C[C@H]1Oc2ccc(NC(=O)C3CC3)cc2C(=O)N([C@H](C)CO)C[C@@H]1C,x,n,n,n,n,n
COc1ccc(C(=O)N/C(=C\c2cn(C)c3ccccc23)C(=O)N2CCN(C)CC2)cc1OC,n,26.7µM,n,n,n,u
COc1ccc(N2CCN(C(c3ccc(C)cc3)c3nnnn3C(C)(C)C)CC2)cc1 (stereo not drawn),x,x,x,n,x,50µM
O=C(c1ccc2c(c1)N(Cc1ccccc1)C(=O)c1ccccc1S2(=O)=O)N1CCc2ccccc21,n,x,n,n,x,n
Cc1ccc(/C=N/n2c(-c3ccncc3)n[nH]c2=S)cc1,n,n,u,n,n,2.2µM
COc1ccc(CC(=O)NCC2CCCN(Cc3cccc(C(F)(F)F)c3)C2)cc1 (stereo not drawn),n,27µM,n,n,n,u
Cc1cccc(-c2nc3scc(CCNS(=O)(=O)c4c(C)noc4C)n3n2)c1,n,x,n,n,x,n
O=C(N/N=C/c1cc(Cl)ccc1O)c1ccc(Br)cc1,u,n,n,n,n,25µM
CN(C)c1nc(N)c(C#N)c(C#N)c1C#N,x,27µM,x,n,n,n
COCc1cc(C)nc(OCC(=O)N/N=C/c2ccc(O)cc2O)c1C#N,40µM,n,n,n,n,n
